Here are results for 32 targets from the supplement of paper PMC10849652.

The full data set covers some 8,800 targets. This sample favours those with a hit. About 0.5% of all pairs of compound and target were hits. Values without a mark were called inactive.

UniProt P35711, sequence (P35711 whole entry, looked up): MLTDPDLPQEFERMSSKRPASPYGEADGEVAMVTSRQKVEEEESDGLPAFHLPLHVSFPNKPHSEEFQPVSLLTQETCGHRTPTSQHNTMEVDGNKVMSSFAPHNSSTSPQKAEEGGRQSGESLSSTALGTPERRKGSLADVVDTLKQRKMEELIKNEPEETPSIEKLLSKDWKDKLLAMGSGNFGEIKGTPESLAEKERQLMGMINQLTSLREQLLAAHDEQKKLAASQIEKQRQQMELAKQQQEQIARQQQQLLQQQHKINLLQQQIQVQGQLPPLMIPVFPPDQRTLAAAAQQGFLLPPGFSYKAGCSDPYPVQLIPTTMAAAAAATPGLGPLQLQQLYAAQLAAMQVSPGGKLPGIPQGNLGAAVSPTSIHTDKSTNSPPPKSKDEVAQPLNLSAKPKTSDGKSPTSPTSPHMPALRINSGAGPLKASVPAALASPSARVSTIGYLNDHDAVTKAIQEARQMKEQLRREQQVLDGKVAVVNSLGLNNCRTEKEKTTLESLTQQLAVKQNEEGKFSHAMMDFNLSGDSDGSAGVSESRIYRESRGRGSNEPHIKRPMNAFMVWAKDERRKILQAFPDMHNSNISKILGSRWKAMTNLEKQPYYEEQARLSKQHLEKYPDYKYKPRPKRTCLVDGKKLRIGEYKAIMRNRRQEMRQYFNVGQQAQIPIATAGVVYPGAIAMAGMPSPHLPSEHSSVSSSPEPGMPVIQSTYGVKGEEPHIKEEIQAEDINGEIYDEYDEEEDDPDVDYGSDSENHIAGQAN
UniProt Q9Y3B4, sequence (Q9Y3B4 whole entry, looked up): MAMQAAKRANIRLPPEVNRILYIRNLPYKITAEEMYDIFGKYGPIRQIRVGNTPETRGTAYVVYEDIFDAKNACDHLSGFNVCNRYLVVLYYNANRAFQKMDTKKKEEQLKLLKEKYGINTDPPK
UniProt Q96EX1, sequence (Q96EX1 whole entry, looked up): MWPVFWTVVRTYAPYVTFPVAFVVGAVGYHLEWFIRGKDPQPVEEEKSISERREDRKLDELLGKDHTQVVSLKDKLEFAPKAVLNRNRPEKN
UniProt Q15022, sequence (Q15022 whole entry, looked up): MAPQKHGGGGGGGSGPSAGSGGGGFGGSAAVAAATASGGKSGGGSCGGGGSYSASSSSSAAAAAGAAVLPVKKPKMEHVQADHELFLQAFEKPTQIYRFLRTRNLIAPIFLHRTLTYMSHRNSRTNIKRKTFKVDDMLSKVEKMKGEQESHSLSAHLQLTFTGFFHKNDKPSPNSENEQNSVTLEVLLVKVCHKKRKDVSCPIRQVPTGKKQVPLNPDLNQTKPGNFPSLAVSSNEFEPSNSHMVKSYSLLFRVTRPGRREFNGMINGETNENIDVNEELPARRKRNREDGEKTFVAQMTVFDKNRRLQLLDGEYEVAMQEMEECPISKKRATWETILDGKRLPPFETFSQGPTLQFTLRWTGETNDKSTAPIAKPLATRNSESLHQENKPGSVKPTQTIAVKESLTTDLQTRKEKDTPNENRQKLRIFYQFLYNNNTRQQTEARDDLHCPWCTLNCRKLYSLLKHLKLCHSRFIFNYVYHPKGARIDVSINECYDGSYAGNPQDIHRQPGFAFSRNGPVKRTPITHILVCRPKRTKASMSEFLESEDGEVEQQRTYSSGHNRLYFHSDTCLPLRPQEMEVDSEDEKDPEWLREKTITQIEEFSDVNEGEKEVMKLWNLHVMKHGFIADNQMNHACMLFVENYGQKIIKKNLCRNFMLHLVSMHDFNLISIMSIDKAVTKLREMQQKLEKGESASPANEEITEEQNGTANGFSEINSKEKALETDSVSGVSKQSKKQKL
UniProt Q13242, sequence (Q13242 whole entry, looked up): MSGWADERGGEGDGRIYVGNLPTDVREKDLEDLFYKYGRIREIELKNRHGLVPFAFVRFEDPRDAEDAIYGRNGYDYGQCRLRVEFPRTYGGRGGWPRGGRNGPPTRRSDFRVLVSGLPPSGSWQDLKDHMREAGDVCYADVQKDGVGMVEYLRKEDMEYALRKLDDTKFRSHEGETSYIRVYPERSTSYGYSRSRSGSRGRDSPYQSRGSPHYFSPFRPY
UniProt Q9BWW4, sequence (Q9BWW4 whole entry, looked up): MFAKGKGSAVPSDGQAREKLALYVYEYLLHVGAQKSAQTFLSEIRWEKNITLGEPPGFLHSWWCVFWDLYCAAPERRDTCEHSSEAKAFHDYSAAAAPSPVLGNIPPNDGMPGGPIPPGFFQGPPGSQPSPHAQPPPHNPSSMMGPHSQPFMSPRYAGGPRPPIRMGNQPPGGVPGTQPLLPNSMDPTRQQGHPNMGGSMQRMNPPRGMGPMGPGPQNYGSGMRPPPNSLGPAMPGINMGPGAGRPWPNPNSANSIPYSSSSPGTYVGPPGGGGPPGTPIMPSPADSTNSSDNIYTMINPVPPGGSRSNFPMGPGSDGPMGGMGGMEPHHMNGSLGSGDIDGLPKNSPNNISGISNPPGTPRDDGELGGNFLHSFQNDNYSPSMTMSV
UniProt O60504, sequence (O60504 whole entry, looked up): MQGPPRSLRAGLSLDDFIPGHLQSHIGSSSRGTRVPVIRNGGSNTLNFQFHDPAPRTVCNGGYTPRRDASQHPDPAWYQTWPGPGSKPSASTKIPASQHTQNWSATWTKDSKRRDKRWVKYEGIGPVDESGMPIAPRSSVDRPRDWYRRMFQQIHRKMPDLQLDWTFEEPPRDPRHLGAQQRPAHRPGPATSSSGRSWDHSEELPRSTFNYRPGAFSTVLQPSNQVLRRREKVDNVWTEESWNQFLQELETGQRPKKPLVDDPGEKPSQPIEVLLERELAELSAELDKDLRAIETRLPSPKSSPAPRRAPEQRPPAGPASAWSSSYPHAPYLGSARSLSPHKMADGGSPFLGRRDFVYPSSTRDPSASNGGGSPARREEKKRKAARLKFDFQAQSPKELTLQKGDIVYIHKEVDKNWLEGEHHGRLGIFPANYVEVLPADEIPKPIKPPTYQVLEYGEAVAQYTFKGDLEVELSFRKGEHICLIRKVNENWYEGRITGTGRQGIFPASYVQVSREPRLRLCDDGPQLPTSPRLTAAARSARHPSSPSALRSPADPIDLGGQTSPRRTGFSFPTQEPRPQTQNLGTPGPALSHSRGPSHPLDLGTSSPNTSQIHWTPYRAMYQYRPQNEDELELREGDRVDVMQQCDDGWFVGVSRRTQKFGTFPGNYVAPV
UniProt Q13395, sequence (Q13395 whole entry, looked up): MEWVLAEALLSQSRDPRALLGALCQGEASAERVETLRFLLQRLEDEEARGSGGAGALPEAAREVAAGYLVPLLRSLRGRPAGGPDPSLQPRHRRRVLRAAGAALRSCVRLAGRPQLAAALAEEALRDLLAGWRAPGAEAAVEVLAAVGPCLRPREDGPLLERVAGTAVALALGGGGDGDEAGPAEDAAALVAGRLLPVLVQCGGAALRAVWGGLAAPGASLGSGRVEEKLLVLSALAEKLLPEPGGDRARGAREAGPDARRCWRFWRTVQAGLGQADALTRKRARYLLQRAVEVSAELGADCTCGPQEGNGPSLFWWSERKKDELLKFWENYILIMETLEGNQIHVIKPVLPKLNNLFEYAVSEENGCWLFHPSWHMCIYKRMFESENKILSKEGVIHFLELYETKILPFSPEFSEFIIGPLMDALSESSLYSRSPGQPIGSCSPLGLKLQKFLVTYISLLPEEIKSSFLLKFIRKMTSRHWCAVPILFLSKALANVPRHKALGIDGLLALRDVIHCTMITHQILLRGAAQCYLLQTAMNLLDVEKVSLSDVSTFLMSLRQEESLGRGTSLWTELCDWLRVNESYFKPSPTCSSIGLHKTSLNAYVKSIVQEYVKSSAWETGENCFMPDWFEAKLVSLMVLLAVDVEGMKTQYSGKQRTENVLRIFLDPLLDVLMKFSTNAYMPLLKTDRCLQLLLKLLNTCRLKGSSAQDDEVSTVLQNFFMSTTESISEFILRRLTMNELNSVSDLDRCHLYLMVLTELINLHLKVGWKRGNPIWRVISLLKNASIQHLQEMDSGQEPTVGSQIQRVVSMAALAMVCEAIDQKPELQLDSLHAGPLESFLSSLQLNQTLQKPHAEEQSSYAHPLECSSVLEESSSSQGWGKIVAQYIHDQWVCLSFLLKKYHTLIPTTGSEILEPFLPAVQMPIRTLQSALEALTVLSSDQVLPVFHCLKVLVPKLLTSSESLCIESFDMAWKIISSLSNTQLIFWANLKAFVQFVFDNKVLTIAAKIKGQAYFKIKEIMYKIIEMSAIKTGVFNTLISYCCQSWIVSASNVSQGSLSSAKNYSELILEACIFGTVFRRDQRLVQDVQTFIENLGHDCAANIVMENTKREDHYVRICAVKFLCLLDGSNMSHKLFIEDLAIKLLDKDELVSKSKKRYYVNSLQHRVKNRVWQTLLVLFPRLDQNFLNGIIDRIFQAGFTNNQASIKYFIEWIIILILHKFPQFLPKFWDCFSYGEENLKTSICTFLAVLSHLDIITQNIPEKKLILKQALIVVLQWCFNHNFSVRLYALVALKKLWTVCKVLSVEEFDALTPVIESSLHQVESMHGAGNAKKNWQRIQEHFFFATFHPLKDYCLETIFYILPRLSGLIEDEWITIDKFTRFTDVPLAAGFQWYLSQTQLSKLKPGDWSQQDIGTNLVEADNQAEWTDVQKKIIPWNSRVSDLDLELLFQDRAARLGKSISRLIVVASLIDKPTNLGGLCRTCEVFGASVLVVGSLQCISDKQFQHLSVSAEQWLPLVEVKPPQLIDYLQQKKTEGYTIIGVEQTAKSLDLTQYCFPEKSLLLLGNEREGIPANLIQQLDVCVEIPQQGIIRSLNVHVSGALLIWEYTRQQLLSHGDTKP
UniProt P10124, sequence (P10124 whole entry, looked up): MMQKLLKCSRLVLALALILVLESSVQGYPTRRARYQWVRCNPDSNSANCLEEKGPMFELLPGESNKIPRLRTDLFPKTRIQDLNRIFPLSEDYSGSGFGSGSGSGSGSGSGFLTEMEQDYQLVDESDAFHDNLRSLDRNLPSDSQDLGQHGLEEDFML
UniProt Q9NZ72, sequence (Q9NZ72 whole entry, looked up): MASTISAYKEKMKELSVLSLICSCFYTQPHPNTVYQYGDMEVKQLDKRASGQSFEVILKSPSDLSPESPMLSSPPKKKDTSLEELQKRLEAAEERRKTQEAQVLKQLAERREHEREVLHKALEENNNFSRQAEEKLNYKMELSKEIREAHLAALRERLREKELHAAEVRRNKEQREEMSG

Compound in the first assay: CN1CCN(CCOc2cc(OC3CCOCC3)c3c(Nc4c(Cl)ccc5c4OCO5)ncnc3c2)CC1 [saracatinib]
The experiment in a line: log2 fold change, soluble protein after heating vs DMSO (PISA); higher = thermal stabilisation; K562 lysate, 10 uM; active = over 0.2 and 3.5 SD of the protein, either way, in both replicates (recomputed). Summed up:
(§1)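 Following dounce homogenisation of K562 pellets in PBS pH 7.4 with 1 mM MgCl2, crude extract at 1 mg/mL protein was incubated for 30 min with 10 μM compound. Aliquots were then heated for 3 min over 48°C-58°C and pooled, NP-40 was added to 0.5% at 4°C, and soluble protein was recovered as the supernatant at 21,000xg for 90 min. Channel-sum-equalised TMTpro 16plex LC-MS/MS quantified this protein. Each value, from duplicates, is a log-two fold change in thermal stability relative to solvent controls.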
For the target SORBS3 (UniProt O60504), the log2 fold change is 0.052.

With SF3B6 (UniProt Q9Y3B4), the log2 fold change was 0.028. Still for that read-out and setting: the value for TAF1B (UniProt Q53T94) was 0.045. For the target SH3GL1 (UniProt Q99961), the log2 fold change was 0.011. On the same count and under the same terms, the result for SLC25A38 (UniProt Q96DW6) reads -0.127. Still for that read-out and setting: the result for SMYD3 (UniProt Q9H7B4) reads 0.045.

In the case of SIX5 (UniProt Q8N196), the log2 fold change was -0.093. Take SSBP3 (UniProt Q9BWW4): the log2 fold change is 0.068.

As to SNRPD2 (UniProt P62316), the log2 fold change was -0.021.

On to SLC39A11 (UniProt Q8N1S5), for which the log2 fold change is -0.108. The same measure, in the same setting: the value for SRSF9 (UniProt Q13242) was -0.021; that for SMIM12 (UniProt Q96EX1) was 0.041; that for SZT2 (UniProt Q5T011) was -0.073.

Consider STMN3 (UniProt Q9NZ72), for which the log2 fold change is 0.053. The same measure, in the same setting: the value for SLC25A44 (UniProt Q96H78) was -0.041. In the case of SYNE2 isoform 2 (UniProt Q8WXH0), the log2 fold change is -0.054. Still for that read-out and setting: the value for STK3 isoform 2 (UniProt Q13188) was -0.01. The same measure, in the same setting: the value for SURF2 (UniProt Q15527) was 0.004; that for SPC25 (UniProt Q9HBM1) was 0.013. Same read-out and setting: the value for SH3BP2 isoform 4 (UniProt P78314) was 0.006; that for SMC1B isoform 3 (UniProt Q8NDV3) was 0.055; that for TARBP1 (UniProt Q13395) was -0.055. Consider SRRT (UniProt Q9BXP5), for which the log2 fold change is -0.016.

On to SOX5 (UniProt P35711), for which the log2 fold change is 0.076. Take SYK (UniProt P43405): the log2 fold change is -0.041. On the same count and under the same terms, the result for SUZ12 (UniProt Q15022) reads -0.019; that for SRGN (UniProt P10124), 0.043.

Compound in another assay: CN1CCN(c2nc(C3=C(c4c[nH]c5ccccc45)C(=O)NC3=O)c3ccccc3n2)CC1 [sotrastaurin]
The description is as above. In short, it runs like this:
as §1
For SORBS3 (UniProt O60504), the log2 fold change is -0.011. Same read-out and setting: the value for SF3B6 (UniProt Q9Y3B4) was 0.018. Same read-out and setting: the result for TAF1B (UniProt Q53T94) reads 0.055. On the same count and under the same terms, the result for SH3GL1 (UniProt Q99961) reads -0.03; that for SLC25A38 (UniProt Q96DW6), 0.07.

Take SLC30A6 isoform 2 (UniProt Q6NXT4): the log2 fold change is -0.004.

As to SMYD3 (UniProt Q9H7B4), the log2 fold change is -0.005. As to SIX5 (UniProt Q8N196), the log2 fold change is -0.009. On the same count and under the same terms, the value for SSBP3 (UniProt Q9BWW4) was -0.005; that for SNRPD2 (UniProt P62316) was 0.011. Same read-out and setting: the result for SNUPN (UniProt O95149) reads 0.028. For the target SLC39A11 (UniProt Q8N1S5), the log2 fold change was -0.009. The same measure, in the same setting: the value for STN1 (UniProt Q9H668) was -0.025. Still for that read-out and setting: the result for SRSF9 (UniProt Q13242) reads -0.064; that for SMIM12 (UniProt Q96EX1), 0.025; that for STMN3 (UniProt Q9NZ72), 0.009.

As to SLC25A44 (UniProt Q96H78), the log2 fold change is 0.062. The same measure, in the same setting: the result for SYNE2 isoform 2 (UniProt Q8WXH0) reads 0.035. As to STK3 isoform 2 (UniProt Q13188), the log2 fold change is 0.142.

Take SPPL2A (UniProt Q8TCT8): the log2 fold change is -0.029.

For the target SURF2 (UniProt Q15527), the log2 fold change was -0.007. For SPC25 (UniProt Q9HBM1), the log2 fold change is -0.013. Consider SH3BP2 isoform 4 (UniProt P78314), for which the log2 fold change was 0.02. Same read-out and setting: the value for SMC1B isoform 3 (UniProt Q8NDV3) was -0.02; that for TARBP1 (UniProt Q13395) was 0.038; that for SRRT (UniProt Q9BXP5) was 0.02. In the case of SMIM1 (UniProt B2RUZ4), the log2 fold change is 0.088. The same measure, in the same setting: the result for SOX5 (UniProt P35711) reads -0.131. On to SYK (UniProt P43405), for which the log2 fold change is 0.068.

Consider SUZ12 (UniProt Q15022), for which the log2 fold change was 0. Still for that read-out and setting: the result for SRGN (UniProt P10124) reads 0.069.
